# Screening results from PubChem.
# HDAC3 inh: blocks human histone deacetylase 3 | O15379 | recombinant HDAC3, fluorogenic peptide/trypsin coupled, fluorescence | inhibition, % at 8.3 µM | 320,000 tested, 0.15% active; in the data active means inhibition above about 26%, passing the limit was not always enough; inconclusive means no clear call, values can overlap the other calls
# NPR1 activator: GC-A (human) enzyme activation; P16066; HEK293 GC-A cells, cGMP TR-FRET, EC30 ANP; 0% at EC30 ANP, 100% saturating ANP; activation, % at 10 µM; 370,000 tested, 0.14% active; AID 1671463; in the data active means activation above about 40%
# Target sequence (P16066 whole entry, looked up): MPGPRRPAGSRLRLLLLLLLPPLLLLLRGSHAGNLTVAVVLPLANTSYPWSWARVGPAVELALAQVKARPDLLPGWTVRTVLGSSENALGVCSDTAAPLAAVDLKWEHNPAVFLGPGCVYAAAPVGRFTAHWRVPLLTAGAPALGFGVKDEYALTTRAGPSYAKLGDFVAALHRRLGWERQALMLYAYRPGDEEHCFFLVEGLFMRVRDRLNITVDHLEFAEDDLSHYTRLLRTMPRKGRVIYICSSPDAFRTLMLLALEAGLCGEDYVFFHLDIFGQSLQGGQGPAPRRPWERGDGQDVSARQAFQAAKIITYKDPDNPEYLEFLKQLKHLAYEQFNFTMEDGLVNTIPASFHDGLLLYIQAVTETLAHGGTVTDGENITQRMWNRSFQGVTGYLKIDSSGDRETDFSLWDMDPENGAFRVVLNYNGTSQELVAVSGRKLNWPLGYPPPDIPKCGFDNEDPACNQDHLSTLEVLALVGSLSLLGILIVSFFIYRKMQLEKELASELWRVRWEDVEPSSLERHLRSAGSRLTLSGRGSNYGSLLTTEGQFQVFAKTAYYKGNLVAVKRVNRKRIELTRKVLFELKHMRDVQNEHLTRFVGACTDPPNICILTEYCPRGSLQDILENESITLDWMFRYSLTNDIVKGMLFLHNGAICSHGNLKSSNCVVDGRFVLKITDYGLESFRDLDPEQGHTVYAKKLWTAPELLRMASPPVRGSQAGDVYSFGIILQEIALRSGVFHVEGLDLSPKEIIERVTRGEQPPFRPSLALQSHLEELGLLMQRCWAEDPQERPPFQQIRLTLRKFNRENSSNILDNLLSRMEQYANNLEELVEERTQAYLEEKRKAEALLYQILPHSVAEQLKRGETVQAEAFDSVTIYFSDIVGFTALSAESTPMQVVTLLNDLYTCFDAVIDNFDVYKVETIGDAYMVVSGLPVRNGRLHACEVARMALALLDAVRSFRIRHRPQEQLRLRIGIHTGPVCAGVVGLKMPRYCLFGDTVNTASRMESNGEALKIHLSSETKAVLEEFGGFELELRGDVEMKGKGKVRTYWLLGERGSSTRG
# NPR2 activator: GC-B (human) receptor activation | HEK293-GC-B cells, CNP EC30, cGMP TR-FRET; 0% at EC30 CNP, 100% saturating CNP | activation, % at 10 µM | 370,000 tested, 0.11% active;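 active means activation at 10 µM reaching about 35% in either raw or pattern-adjusted values, limit read from the data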
# ALR H2O2 inh: inhibitors of human sulfhydryl oxidase ALR; purified ALR, DTT oxidation, H2O2 HRP-luminol luminescence; AID 485317; P55789; inhibition, % (no concentration beside the values); 290,000 tested, 3.8% active;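 active means mean replicate inhibition above about 79%, with every replicate also reaching it, limit read from the data; inconclusive means only one of the two criteria met; inactive means mean below limit and not every replicate reaching it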
# Hits are given with their value; – = inactive; ? = inconclusive; · = not tested or not shown. The sample as a whole holds a higher share of hits than the screen did.
SMILES,HDAC3 inh,NPR1 activator,NPR2 activator,ALR H2O2 inh
COc1cc(/C=C/C(=O)Nc2ccncc2)cc(OC)c1OC,–,–,–,85
COc1cc(/C=N/NC(=O)C2CCN(CC(O)COCc3ccccc3)CC2)ccc1O (stereo not given),–,–,–,99
Cc1oc(-c2ccc(Cl)cc2)nc1CSCC(=O)NCCCN1CCOCC1,–,–,–,99
C=CCn1c(SCC(=O)Nc2nc(C)cs2)nnc1C(C)NC(=O)c1ccccc1Cl (stereo not given),–,–,–,94.3
O=C(O)c1ccc(/C=C2\SC(=S)N(NC(=O)c3ccccc3)C2=O)cc1,–,–,–,–
COc1c(C)cc(C(=O)C2CCCN(C(=O)CCCn3cncn3)C2)cc1C (stereo not given),–,–,–,–
COc1ccc(NC(=S)Nc2ccc3snnc3c2)cc1,–,–,–,97
COc1cc(C(=O)Nc2ccncc2)c([N+](=O)[O-])cc1OC,–,–,–,–
COc1ccc(CCNC(=O)CS(=O)Cc2nc(-c3ccccc3F)oc2C)cc1OC (stereo not given),–,–,–,99
NC(=O)C1CCN(C(=S)c2ccc(-c3ccc(Br)cc3)o2)CC1,–,45,47,–
O=C(CCl)N=c1sccn1Cc1ccccc1Cl,·,–,–,·
COc1cc(C#N)c(N=C(SCC#N)N2CCOCC2)cc1OC,–,–,–,98
COc1ccc(N2CCN(C(=O)C3(C)CC3(Cl)Cl)CC2)cc1 (stereo not given),–,–,–,99.2
CCOC(=O)[C@@]12CCCC3=C1N(CCC3)C(=O)[C@H]2CC(=O)NCC12CC3CC(CC(C3)C1)C2,·,–,–,·
CC1CCCN(C(=O)COc2ccc(Nc3ccccc3)cc2)C1 (stereo not given),–,–,–,99
CCOC(=O)C1CCN(S(=O)(=O)c2csc(C(N)=O)c2)CC1,–,–,–,–
S=c1nc(-c2cccc(Cl)c2)[nH][nH]1,–,–,–,92
O=C1c2ccccc2C(=O)N1OS(=O)(=O)c1ccccc1,44,·,·,–
CCN(CC)C(=O)CSc1nc(O)c(Cc2ccc(OC)cc2)c(=O)[nH]1,–,–,–,98.0
COc1cc(C(=O)OCc2ccccc2C#N)ccc1OCC(=O)N1CCOCC1,–,–,–,–
Cc1ccc(S(=O)(=O)Nc2ccc(NC(=O)Nc3cccc(C(F)(F)F)c3)cc2)cc1,31,–,–,–
CN1/C(=C/C(=O)c2nc(S(C)(=O)=O)ncc2Cl)C(C)(C)c2ccccc21,–,·,·,98
Cc1cc(/C=C2/NC(=O)N(Cc3ccccc3F)C2=O)c(C)n1-c1ccccn1,44,–,–,–
COc1ccc(OCCSc2ncccn2)cc1,–,–,–,–
COCCN(Cc1ccc(OC)cc1)c1c(C)nc2ccc(C(=O)Nc3ccc(NC(C)=O)cc3)cn12,·,–,–,·
SMILES,HDAC3 inh,NPR1 activator,NPR2 activator,ALR H2O2 inh
C=CCSc1nnc2c(n1)OC(c1ccco1)Nc1ccccc1-2 (stereo not given),–,–,–,98
O=C(NCc1ccco1)c1ccc(COc2ccccc2[N+](=O)[O-])o1,–,–,–,–
COc1ccc(/C=N/N=C/c2ccc(OC)c(OC)c2)cc1OC,–,–,–,·
CC(C)NC(=NCc1ccc(Cl)cc1Cl)Nc1ccccc1,–,–,–,–
O=C(NCCN1CCOCC1)/C(=C/c1ccc(Cl)cc1)NC(=O)c1ccccc1,–,–,–,–
CC(C)N(c1nnc(N)s1)C(C)C,–,–,–,97
COc1ccc(N2CCN(C(=O)c3ccc(SC)cc3OC)CC2)cc1,–,–,–,85
O=C(CCN1C(=O)/C(=C\c2ccc(F)cc2)SC1=S)Nc1ccccc1,–,–,–,·
Cn1c(-c2cccc([N+](=O)[O-])c2)cnc1NCc1cccc(F)c1,–,–,–,99
Cc1cc(C(=O)Nc2ccc(S(=O)(=O)Nc3onc(C)c3C)cc2)cs1,–,–,–,97
Cc1ccc(S(=O)(=O)NNC(=O)c2ccc3ccccc3n2)cc1,–,–,–,88
CCC(=O)Nc1nc(C)c(-c2csc(Nc3ccc(C(=O)O)cc3)n2)s1,·,–,–,·
O=C(O)COc1ccccc1O,–,–,–,–
CCN(CC)S(=O)(=O)c1ccc(C(=O)NCC(c2ccc(OC)cc2)N2CCOCC2)cc1 (stereo not given),–,–,–,–
Cc1cc(N)n2ncc(-c3ccccc3)c2n1,–,–,–,90
COC(=O)Cc1nnn2c1[C@@H](C)[C@@H](c1ccccc1Br)OC[C@H](C)C2,·,–,–,·
COC(=O)c1sccc1NC(=O)c1ccccc1C(=O)O,–,–,–,–
O=C(Cc1ccccc1F)NCC1(N2CCOCC2)CCCCC1,–,–,–,–
CCn1c(-c2ccc(N(C)C)cc2)nc2ccccc21,–,–,–,98.7
Cc1ccc(CNCC(=O)Nc2ccc(N3CCOCC3)cc2)cc1,–,–,–,99
NC(=O)c1c(NC(=O)CSc2nnc(-c3ccco3)n2-c2ccccc2)sc2c1CCC2,–,–,–,97
O=C(CSc1nc2ccccc2c(=O)[nH]1)c1ccc(O)c(O)c1,–,–,–,99
COc1ccc(Br)cc1/C=C/C(=O)NC(=S)Nc1ccc(CN2CCOCC2)cc1,–,–,–,–
O=C(N1CCN=C1SCc1cccnc1)C12CC3CC(CC(C3)C1)C2,–,–,–,99
Cc1ccc(OCC(=O)c2cc(C)n(Cc3cccs3)c2C)c([N+](=O)[O-])n1,–,–,–,·
SMILES,HDAC3 inh,NPR1 activator,NPR2 activator,ALR H2O2 inh
O=C(O)C(c1ccccc1)N1C(=O)/C(=C\c2ccc(O)c(O)c2)SC1=S (stereo not given),–,–,–,99
CCCCOc1ccc(/C(N)=N/O)cc1,–,–,–,99
CCN(CC)c1ccc(/C=N/NC(=O)c2c(Cl)cnn2C)c(O)c1,–,–,–,99
CCN(CC)S(=O)(=O)c1ccc(C)c(NS(=O)(=O)c2cc(/C=C/C(=O)O)cc(OC)c2OC)c1,–,–,–,–
CC(C)[N+](C)(C)CC(O)CN(c1ccccc1)c1ccccc1 (stereo not given),–,–,–,98
CNc1nc(Nc2ccc(C(C)=O)cc2)nc(OC(C(F)(F)F)C(F)(F)F)n1,–,–,–,100
C=CCn1c(-c2ccc(N)cc2)nc2ccccc21,–,–,–,94.9
CC(=O)Nc1ccc(S(=O)(=O)Nc2nc3ccccc3nc2Nc2ccc(S(N)(=O)=O)cc2)cc1,–,–,–,–
Cc1nc([N+](=O)[O-])c(Br)n1CC(=O)c1ccc(Cl)cc1,–,–,–,97.2
O=C(NCCN1CCN(c2ccccc2)CC1)c1ccccc1F,–,–,–,99
CCCNC(=O)Nc1cccc(NC(C)=O)c1,–,–,–,–
CCNC(COC(=O)c1ccc([N+](=O)[O-])cc1)C1CCCCC1 (stereo not given),·,–,–,·
Cc1ccc(S(=O)(=O)/N=C(\CCl)N2CCOCC2)cc1,–,–,–,97
